Data reported in PubChem BioAssay AID2673 (National Center for Advancing Translational Sciences (NCATS), 2010).
Results filed as inconclusive are left out. Entries that show only a call come without a potency. Activity calls are given as the source filed them. The call rests on the fitted dose curve; in most records, active means well fitted activation curve with a large enough effect; inconclusive means small, poorly fitted or top-dose-only effect; inactive means no such curve, though single readings can be large or run the other way.

assay: qHTS Multiplex Assay to Identify Dual Action Probes in a Cell Model of Huntington: Cytoprotection confirmation (ATP); conditions: PC12 HttQ103 induced, ATP luminescence 40 h; series mostly up to 46.1 µM
From the text: NIH Chemical Genomics Center [NCGC]
NIH Molecular Libraries Probe Production centers Network [MLPCN]
Assay Submitter (PI): Wei Zheng
Huntington's disease is a neurodegenerative disorder caused by a trinucleotide repeat expansion in Exon 1 of the Huntingtin gene. The CAG trinucleotide encodes glutamine and polyglutamine expansions cause cell death in selective areas of the brain. Huntington polyglutamine repeats have the tendency to form aggregates which are observable in later stages of the disease. The exact nature of the aggregates, whether toxic, protective, or insignificant, is unclear.
A stable PC12 cell line containing a gene fusion of Exon 1 of the Huntingtin gene linked to GFP under the control of the inducible ecdysone promoter were used as the cell-based model of Huntington Disease for high throughput screening. Exon 1 of the Huntingtin gene contained an expansion of 103 polyglutamines (Q103) which, when expressed, caused cell death and distinct, bright GFP aggregates. The amount of cell death and the size and intensity of GFP aggregates increased over time and induction level. The cell death were quantified with a measurement of ATP content in the cells. A maximal 40-50% of cell death was observed when the Huntington gene was induced in this cell line.
We optimized this assay in a homogeneous 1536 well format. A quantitative high throughput screen (qHTS) was conducted on the PC12 cells which were induced to express the toxic fusion construct. Small molecules which prevented cell death were identified by using a luminescent ATP quantification method (Perkin Elmer's ATPlite).
PC12 cells stably containing a construct with an ecdysone inducible promoter expressing GFP fused to the exon 1 of HTTQ103 (Huntington protein which containing a 103 ployglutamine expansion) were used.
NCGC Assay Protocol Summary:
Sequence, Parameter, Description
1, Reagent, 5 uL 1500 cells/well 1536 TC treated White clear bottom plate
2, Compound, 23 nL Tebufenozide inducer (100 nM final) to all columns
3, Compound, 23 nL 40 uM to 0.5 nM Libraries
5, Reagent, 5 ul ATPLite cell death assay reagent
6, Detector, 4 sec integration with a Viewlux Luminescent
Media consisted of phenol red free DMEM + 5% equine serum (Hyclone # SH30072.03 ), 5% supplemented Bovine Calf Serum (Hyclone # SH30074.03 ), 1x pen/strep, no G418

| SMILES | Potency |
| --- | --- |
| Cn1nnnc1Sc1ncnc2scc(-c3cccc(F)c3)c12 | 14.1 µM (active) |
| Cc1nnsc1C(=O)N/N=C/c1ccc2ccccc2c1O | inactive |
| C#CCN(C)CCCOc1ccc(Cl)cc1Cl | inactive |
| O=C(Nc1cccnc1)Nc1ccccc1Cl | inactive |
| COc1ccc2cc3cc(C(=O)NCc4ccco4)oc3nc2c1 | inactive |
| CCc1nc(SCC(=O)Nc2nc3c(s2)CCCC3)c2ccccc2n1 | inactive |
| C[C@]12CC[C@@H]3c4ccc(OC(=O)c5ccccc5)cc4CC[C@H]3[C@@H]1CC[C@@H]2O | inactive |
| CN1C(=O)C2(c3ccccc31)C1CCCC=C1C(C#N)=C(N)C2(C#N)C#N (stereo not given) | inactive |
| Cn1nnnc1Sc1ncnc2scc(-c3cccc(C(F)(F)F)c3)c12 | 14.1 µM (active) |
| Cn1nnnc1Sc1ncnc2scc(-c3cc4ccccc4o3)c12 | inactive |
| CN(C)c1ccc(-c2n(C)c3ccccc3[n+]2C)cc1 | inactive |
| Cn1nnnc1Sc1ncnc2scc(-c3cccc(S(C)(=O)=O)c3)c12 | inactive |
| Cn1nnnc1Sc1ncnc2scc(-c3ccc4c(=O)ccoc4c3)c12 | inactive |
| Cn1nnnc1Sc1ncnc2scc(-c3ccc(Cl)cc3)c12 | inactive |
| COc1ccc(C(=O)C(CN2CCOCC2)c2ccccc2)cc1 (stereo not given) | inactive |
| CCC(=O)OCCCCCCOc1ccc(C(=O)O)cc1 | inactive |
| Cn1nnnc1Sc1ncnc2scc(-c3ccccc3C#N)c12 | 28.2 µM (active) |
| COc1c(F)c(F)c(C(=O)Nc2ccc3oc(-c4ccncc4)nc3c2)c(F)c1F | inactive |
| Cn1nnnc1Sc1ncnc2scc(-c3cccs3)c12 | 10 µM (active) |
| Cn1nnnc1Sc1ncnc2scc(-c3ccccc3Br)c12 | 35.5 µM (active) |

| SMILES | Potency |
| --- | --- |
| Cn1nnnc1Sc1ncnc2scc(-c3ccc[nH]3)c12 | 12.6 µM (active) |
| Cn1nnnc1Sc1ncnc2scc(-c3ccccc3F)c12 | inactive |
| C=CCC(=O)OCCCCCCOc1ccc(C(=O)O)cc1 | inactive |
| Cn1nnnc1Sc1ncnc2scc(-c3ccc(N)cc3)c12 | inactive |
| Cn1nnnc1Sc1ncnc2scc(-c3ccccc3Cl)c12 | 31.6 µM (active) |
| Cn1nnnc1Sc1ncnc2scc(-c3cccc(Cl)c3)c12 | 14.1 µM (active) |
| CCc1nc(SCC(=O)N2CCCC2)c2ccccc2n1 | inactive |
| CNCCCN1c2ccccc2CCc2ccccc21 | inactive |
| CCN(CC)CCNc1ccc(CO)c2sc3ccccc3c(=O)c12 | inactive |
| COc1ccc2c(c1)-c1c(ssc1=S)C(C)(C)N2 | inactive |
| CCCn1nc([N+](=O)[O-])c(C(C#N)c2nc3ccccc3s2)c(Cl)c1=O (stereo not given) | inactive |
| O=c1oc2cc(O)ccc2s1 | inactive |
| C=C1CCC2[C@](C)(CO)[C@H](O)CC[C@@]2(C)[C@@H]1C/C=C1/C(=O)OC[C@H]1O (stereo not given in full) | inactive |
| O=Nc1c(-c2c(O)[nH]c3ccccc23)[nH]c2ccccc12 | inactive |
| CCOC(=O)c1sc2nc(N3CCOCC3)c3c(c2c1N)CC(C)(C)N(C)C3 | inactive |
| Cc1noc(C)c1COC(=O)Cc1ccc(Cl)cc1 | inactive |
| Cn1nnnc1Sc1ncnc2scc(-c3cccc4ccccc34)c12 | 8.91 µM (active) |
| Cc1nnc2n1N=CC=C(c1ccccc1)S2 | inactive |
| CC(C)(C)n1nnnc1C(c1ccc2ncccc2c1)N1CCSCC1 (stereo not given) | inactive |
| COc1ccccc1-n1nnnc1S(=O)(=O)Cc1ccc(Cl)cc1 | inactive |
